An excerpt weighted towards active compounds, which were near 19% of everything screened.
TDP1 cell CPT: qHTS for Inhibitors of human tyrosyl-DNA phosphodiesterase 1 (TDP1): qHTS in cells in presence of CPT; AID 686979, 2013; chicken DT40 Tdp1-/-;hTDP1 cells + 20 nM CPT, ATP luminescence, 48 h; Potency, µM (series often up to 46.2 µM), for the others: at the top dose activity change, negative = growth inhibition, actives largely listed as inhibitors; 12% of 420,000 active; also: nearly all actives have a fitted effect of over 55% in size
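Chicken DT40 Tdp1-/- cells stably complemented with human TDP1 were seeded at 400 cells/well in medium containing 20 nM camptothecin, exposed to pin-transferred compounds, and grown at 37 °C for at least 48 hr. Viability was read as ATP luminescence.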
KB-V1 cytotox: qHTS assay for MDR1-selective chemotherapeutics: Primary screen using the drug-selected MDR subline cells KB-V1; KB-V1 MDR cells viability, CellTiter-Glo, 72 h; 3.4% of 400,000 active; Potency, µM (titrated, usually from 46.1 µM), most hits filed as cytotoxic; also: nearly all actives have a fitted effect of over 60% in size
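KB-V1, DMEM (no phenol red) + 10% FBS; cpd pin-transferred, titration series; 72 h, 37 degrees C; CellTiter-Glo, luminescence. Data normalized, curve-fit.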
HT1080NT lethal: qHTS for induction of synthetic lethality in tumor cells producing 2HG: qHTS for the HT-1080-NT fibrosarcoma cell line; HT-1080-NT fibrosarcoma viability, CellTiter-Glo ATP luminescence, 48 h; Potency, µM (highest dose often 46.1 µM), inactives show top-dose activity, negative = less viability, most hits filed as cytotoxic; 1.6% of 360,000 active; AID 686970, 2013;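 also: NT is the 2HG producing partner of a matched IDH1 knockdown line; 0% = DMSO-treated cells and -100% = media-only wells without cells; nearly all actives have a fitted effect of over 55% in size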
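Toxicity toward the 2HG-producing NT line was scored as %Activity, normalised to DMSO and no-cell wells, from CellTiter-Glo luminescence after 48 hours' treatment.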
DT40 TDP1 no CPT: qHTS for Inhibitors of human tyrosyl-DNA phosphodiesterase 1 (TDP1): qHTS in cells in absence of CPT | DT40 Tdp1-/- hTDP1 cells, no CPT, ATP luminescence, 48 h | Potency, µM (top dose mostly 46.2 µM), for the others: at the top dose activity change, negative = growth inhibition, hits mostly inhibitors | 15% of 420,000 active; also: nearly all actives have a fitted effect of over 55% in size
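Luminescent ATP content (CellTiter-Glo) served as the growth readout. Knockout chicken DT40 cells expressing human TDP1 were exposed to compounds without camptothecin for a minimum 48 hr at 37 °C.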
KB-3-1 cytotox: qHTS assay for MDR1-selective chemotherapeutics: Primary screen using the parental adenocarcinoma cell KB-3-1 | KB-3-1 viability, CellTiter-Glo ATP luminescence, 72 h | Potency, µM (titrated, usually from 46.1 µM), usual class: cytotoxic | 1.4% of 400,000 active | AID 1347075, 2019; also: nearly all actives have a fitted effect of over 60% in size
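72 h, 37 °C compound treatment of KB-3-1 parental cells; CellTiter-Glo added, 10 min, luminescence read. Data corrected against DMSO-only plates and normalized before curve fitting.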
HT1080 IDH1KD tx: qHTS for induction of synthetic lethality in tumor cells producing 2HG: qHTS for the HT-1080-IDH1KD cell line | 2% of 360,000 active | Potency, µM (top dose mostly 46.1 µM), inactives show at the top dose activity, negative = toxicity, hits mostly cytotoxic | HT-1080 IDH1 knockdown viability, ATP luminescence, 48 h;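 also: 0% = DMSO wells and -100% = cell-free medium wells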
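After a 2 h attachment period, IDH1KD HT-1080 cells took pin-transferred compound for 48 h at 37 °C; ATP-based luminescence after 10 min room-temperature reagent incubation reported viability.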
* = called active by the depositor; i = inactive; ? = inconclusive; / = no result given; ! = a repeat was not active. Calls follow the shape of the dose curve; as a rule, active = well fitted curve in the direction sought with a large enough effect; inconclusive = small, poorly fitted or top-dose-only effect, or another doubt; inactive = no such curve, though single readings can be large; an effect the other way counts as inactive or inconclusive. Unless noted, % is scaled to controls: 0 for no effect and ±100 for the full control effect; potency is read from the fitted curve at half-maximal effect.

SMILES | TDP1 cell CPT | KB-V1 cytotox | HT1080NT lethal | DT40 TDP1 no CPT | KB-3-1 cytotox | HT1080 IDH1KD tx
COc1ccc(-c2csc3ncnc(Nc4ccccc4)c23)cc1 | -13% | i | / | -24% | i | /
CN(C)c1ccc(/C=C/c2ncnc3ccccc23)cc1 | ? | i | / | 16µM* | i | /
CCn1c(C)nc2cc(-c3nc4n(n3)Cc3ccccc3-4)ccc21 | 6.5µM* | ? | 2.1µM* | 7.3µM* | 5.8µM* | 1.8µM*
Cc1ccc(S(=O)(=O)CC(=O)c2ccccc2)cc1 | -4% | i | 14% | -11% | i | 20%
COc1ccc(-c2noc(C3CCCN(C(=O)c4cccc(C)c4)C3)n2)cc1 (stereo unspecified) | 16µM* | i | 2% | 16µM* | i | 0%
Cc1ccc(S(=O)(=O)Cn2nnnc2C(c2ccc(F)cc2)N2CCCCC2)cc1 (stereo unspecified) | ? | i | 6% | 23µM* | i | 3%
O=C(O)c1ccccc1C(=O)c1ccc(Sc2ccc(Cl)cc2)c([N+](=O)[O-])c1 | -12% | i | -11% | -22% | i | -5%
Cc1cc(C)c2sc(NC(=O)c3ccc([N+](=O)[O-])o3)nc2c1 | ? | i | 13% | ? | ? | 15%
CCOC(=O)c1cnc(Nc2nc3ccccc3o2)nc1CN1CCN(C)CC1 | 18µM* | 13µM* | ? | 13µM* | ? | 15µM*
CCOc1ccc(N(CC(=O)NCc2cccc(OC)c2)S(=O)(=O)c2c(C)noc2C)cc1 | 1% | 7.3µM* | -25% | ? | i | -1%
NC(=S)n1[nH]c(-c2ccc([N+](=O)[O-])cc2)c(N=Nc2cccc(Cl)c2)c1=O | 8.2µM* | ? | ? | 6.5µM* | 21µM* | ?
COc1ccc(/C=C2/C(=O)ON=C2c2ccccc2)cc1OC | ? | i | ? | 15µM* | ? | ?
Cc1cc(CN2CCN(c3cccc(C)c3C)CC2)cs1 | 23µM* | / | / | 15µM* | / | /
COc1ccc(CNC(=O)Cc2c(C)c3cc4c(C)coc4cc3oc2=O)cc1OC | -2% | / | / | -9% | / | /
CCOC(=O)N1CCN(C(=O)CCN2C(=O)/C(=C\c3ccccc3OC)SC2=S)CC1 | 23µM* | / | 4% | 23µM* | / | 12%
NC(=O)c1ccc(-n2nnnc2SCc2ccccc2)cc1 | -7% | i | -1% | ? | i | -7%
CCC(C)NC(=O)c1ccc(N2CC3CC(C2)c2cccc(=O)n2C3)c(NC(=O)c2c(F)cccc2F)c1 (stereo unspecified) | ? | i | 1% | ? | i | 0%
COc1cc(C(=O)NC2CCCc3ccccc32)cc(OC)c1OC (stereo unspecified) | -6% | ? | 0% | -27% | i | -18%
COc1ccccc1Nc1nc2c(s1)CCC2 | 15µM* | i | 1% | ? | i | 2%
COc1cccc(-c2cnc(C(O)c3cccc(CN4CCCCC4)c3)[nH]2)c1 (stereo unspecified) | ? | i | 8% | -16% | i | 5%
Cc1ccc(-c2cc3ccccc3nc2N)cc1 | 16µM* | ? | ? | 26µM* | i | 3%
O=C(CSc1nc(=O)n(Cc2ccccn2)c2c1CCC2)Nc1cccc(Cl)c1 | ? | i | / | ? | i | /
COc1ccc(N2CCN(C(=O)COCc3cc(-c4ccc5c(c4)OCO5)on3)CC2)cc1 | ? | i | -3% | 18µM*! | i | -8%
O=C1[C@H]2[C@@H](c3ccccc3)N[C@]3(CCCN(Cc4ccc(C(F)(F)F)cc4)C3=O)[C@H]2C(=O)N1Cc1ccccc1 | 18µM* | i | ? | ? | i | ?
O=C(CSc1ncnc2sc3c(c12)CCCC3)N1CCC(c2noc3ccc(F)cc23)CC1 | 11µM* | ? | 4% | 10µM* | ? | 21%
SMILES | TDP1 cell CPT | KB-V1 cytotox | HT1080NT lethal | DT40 TDP1 no CPT | KB-3-1 cytotox | HT1080 IDH1KD tx
O=C(CSc1nnc(CNC(=O)C23CC4CC(CC(C4)C2)C3)n1-c1ccccc1)Nc1ccc(F)cc1 | ? | i | -18% | ? | i | -26%
Cc1ccnc(NC(=S)N2CCN(c3ccc(N)cc3)CC2)c1 | / | i | / | / | i | /
CC(C)c1nnc(NC(=O)c2nc(S(=O)(=O)Cc3ccccc3)ncc2Cl)s1 | 5.8µM* | ? | 7.3µM* | 9.2µM* | ? | 6.5µM*
CCc1nn(CCCC(=O)NCc2ccccc2Br)c(=O)c2cc3occc3n12 | ? | i | -1% | ? | i | 8%
COc1ccc(C(C)(O)c2nc(-c3ccccc3C)cs2)cc1 (stereo unspecified) | 6.5µM* | 5.2µM* | ? | 5.8µM* | 4.6µM* | 9.2µM*
CC(C)C[C@@H](COCc1cccc(Cl)c1)N1CCN(C(=O)c2cccc(C(F)(F)F)c2)CCC1=O | ? | ? | ? | 16µM* | i | ?
CC(C)(C)OC(=O)N1CCN(C(c2ccnc3ccccc23)c2nnnn2-c2ccc3c(c2)OCCO3)CC1 (stereo unspecified) | ? | i | -11% | 16µM* | ? | ?
CC(=NNC(=O)c1ccncc1)c1ccc2ccccc2c1O | 4.1µM* | ? | ? | 4.6µM* | ? | 5.8µM*
COc1cc(/C=C2\C(=O)ON=C2c2ccccc2)cc(OC)c1OC | ? | i | ? | 16µM* | i | -14%
CNC[C@@H]1CC[C@@H](N)[C@@H](O[C@H]2[C@H](O)[C@@H](O[C@H]3OC[C@](C)(O)[C@H](NC)[C@H]3O)[C@H](N)C[C@@H]2N)O1 | 4% | / | / | 8% | / | /
CCC1Nc2ncnc(N3CCN(c4ccccc4)CC3)c2N(Cc2ccc(C)cc2)C1=O (stereo unspecified) | ? | i | ? | ? | i | -8%
C/C(=N\O)c1ccc2[nH]ccc2c1 | 5% | ? | -4% | 9% | i | 2%
CC(=O)Nc1ccnn1C1CCN(C(=O)c2cccc(C)c2C)CC1 | -8% | i | 2% | 4% | i | 11%

Screening results from PubChem.
